{"source": "PubChem BioAssay (NCATS)", "note": "Results filed as inconclusive are left out. Values without a mark were called inactive. Calls follow the shape of the dose curve; as a rule, active = well fitted inhibition curve with a large enough effect; inconclusive = small, poorly fitted or top-dose-only effect; inactive = flat fitted curve, though single readings scatter. % is scaled to controls: 0 for no effect and ±100 for the full control effect."}
{"test_system": "MKL-1", "assay": "qHTS assay to identify novel small-molecules to repurpose for Merkel cell carcinoma treatment (AID 1296009); also: nearly all actives have a fitted effect of over 60% in size", "conditions": "MCC and control cell lines, CellTiter-Glo viability, 72 h; series mostly up to 46 µM; activity change, negative = cytotoxicity: at the top concentration", "procedure,_shortened": "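Cell viability, measured as CellTiter-Glo luminescence, was normalized between DMSO and no-cell wells. The cells had been exposed to 8- or 11-point compound dilutions for 72 hr at 37 degree celsius.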"}
{"compound": "CC(C)(C)c1nnc(NS(=O)(=O)c2ccc(N)cc2)s1", "activity change, negative = cytotoxicity": "7.8%"}
{"compound": "N=C(N)N", "activity change, negative = cytotoxicity": "11.4%"}
{"compound": "Cc1ccc(C(=O)c2ccc(CC(=O)O)n2C)cc1", "activity change, negative = cytotoxicity": "4.32%"}
{"compound": "CCCCCCCC/C=C/C(=O)O", "activity change, negative = cytotoxicity": "-2.3%"}
{"compound": "O=C(/C=C/c1ccccc1)NCCO", "activity change, negative = cytotoxicity": "9.92%"}
{"compound": "COc1cc2c3cc1Oc1cc(ccc1O)C[C@@H]1c4c(cc(OC)c(O)c4Oc4ccc(cc4)C[C@@H]3N(C)CC2)CC[N+]1(C)C", "activity change, negative = cytotoxicity": "2.67%"}
{"compound": "O=C(O)Cc1ccc2c(c1)C(=O)c1ccccc1CO2", "activity change, negative = cytotoxicity": "13.5%"}
{"compound": "O=C(Nc1ccc(C(=O)O)c(O)c1)c1ccccc1", "activity change, negative = cytotoxicity": "13.9%"}
{"compound": "CO[C@@]1(NC(=O)Cc2cccs2)C(=O)N2C(C(=O)O)=C(COC(N)=O)CS[C@@H]21", "activity change, negative = cytotoxicity": "4.7%"}
{"compound": "Nc1ccc(O)c(C(=O)O)c1", "activity change, negative = cytotoxicity": "8.81%"}
{"compound": "C=CCCCCCCCCC(=O)O", "activity change, negative = cytotoxicity": "0.691%"}
{"compound": "Nc1c(CC(=O)O)cccc1C(=O)c1ccc(Br)cc1", "activity change, negative = cytotoxicity": "4.27%"}
{"compound": "O=C(OCc1ccccc1)c1ccccc1", "activity change, negative = cytotoxicity": "0.335%"}
{"compound": "CCCCCCCCCCCCOCCO", "activity change, negative = cytotoxicity": "1.73%"}
{"compound": "CN(C)[C@@H]1C(=O)C(C(=O)NCN2CCCC2)=C(O)[C@@]2(O)C(=O)C3=C(O)c4c(O)cccc4[C@@](C)(O)C3C[C@@H]12", "note": "(stereo partly specified)", "activity change, negative = cytotoxicity": "-5.33%"}
{"compound": "O=C(O)Cc1ccc(-c2ccccc2)cc1", "activity change, negative = cytotoxicity": "3.52%"}
{"compound": "Cc1c(Nc2ncccc2C(=O)O)cccc1C(F)(F)F", "activity change, negative = cytotoxicity": "0.703%"}
{"compound": "CC(C(=O)O)c1ccc2c(c1)[nH]c1ccc(Cl)cc12", "note": "(stereo unspecified)", "activity change, negative = cytotoxicity": "-10.3%"}
{"compound": "CCCOC(=O)c1ccc(O)cc1", "activity change, negative = cytotoxicity": "6.99% [at 92.7 µM]"}
{"compound": "CCCCCCCCCCCC(=O)[O][Sn]([CH2]CCC)([CH2]CCC)[O]C(=O)CCCCCCCCCCC", "activity change, negative = cytotoxicity": "-0.215%"}
{"compound": "O=C(O)/C=C\\C(=O)O", "activity change, negative = cytotoxicity": "0.211%"}
